In PubChem BioAssay (NCI):
Values joined by “and” are separate entries in the source; they are usually repeats but may differ in a detail not shown here. Equal values may be shown once. This is part of a sample that, as a whole, favours compounds with a hit. Of some 83,000 tested, about 20% had one in any assay.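 Plates (96-well) were seeded with cells, treated with compound at one concentration, and incubated for 48 hours before percent growth was determined.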 Active and inactive are the calls of the source. Rule for the calls: active = growth percent below 10; inactive = the rest.

System: HOP-92 NSCLC
Test: NCI-60 one-dose screen, 48 h (100 = growth as untreated, 0 = no growth, -100 = all killed)
Details: 10 µM unless noted

Row | Compound | growth
1 | O=c1ccc(Cn2c(C(F)(F)F)cc3c(Cl)ncnc32)c[nH]1 | 78.6% (inactive)
2 | CC[C@]12C=CCN3CC[C@]4(C(=C(C(=O)OC)C1)Nc1cc(OC)c([C@@H]5[C@H]6O[C@H]6[C@@]6(CC)CC(C(=O)OC)=C7Nc8cc(O)ccc8[C@@]78CCN5[C@@H]68)cc14)[C@@H]32 | -41.9% (active)
3 | COc1ccc2[nH]cc(-c3cc4nc(-c5cn(C)c6ncccc56)cc(N)n4n3)c2c1 | -45.7% (active)
4 | COc1ccc2[nH]c(=O)cc(-n3ncc(C(=O)/C=C/c4cc(OC)c(OC)c(OC)c4)c3C)c2c1 | 44.2% (inactive)
5 | COc1ccc(/C=C/c2nc3ccccc3n3c(-c4cccc([N+](=O)[O-])c4)nnc23)cc1 | -48.7% (active)
6 | O=C(Nc1ccc(Cl)c(C(F)(F)F)c1)N1CCN(c2cc(-c3cn(-c4ccccc4)nc3-c3cccc(O)c3)ccn2)CC1 | -2.61% (active)
7 | O=C1Nc2ccccc2/C1=C/C(=O)c1cc2ccccc2oc1=O | 119% (inactive)
8 | CN1CCN(C(=O)Oc2cc3c(c4ccccc24)[C@H](CCl)CN3C(=O)c2cc3cc(OCCCN4CCC4)ccc3[nH]2)[C@H]2CSSC[C@H]21 | -18.8% (active)
9 | NS(=O)(=O)c1ccc(Nc2nc(N/N=C/c3cc(Br)c(O)c(Br)c3)nc(Nc3ccccc3)n2)cc1 | -4.41% (active)
10 | COc1ccc2c(c1)C(Sc1ccc(Cl)cc1)c1c(nc(N)c(C#N)c1N)O2 (configuration not stated) | 76.7% (inactive)
11 | CS(=O)(=O)Nc1cccc(-n2c(COc3ccc(OC(F)(F)F)cc3)nc3ccccc32)c1 | 59.6% (inactive) and 108% (inactive)
12 | OCCn1cc(-c2nc3ccc4[nH]ncc4c3c3c2CCCC3)cn1 | 51.8% (inactive)
13 | Cn1cc(-c2cc(N)n3nc(-c4c[nH]c5ccc(F)cc45)cc3n2)c2cccnc21 | -73.7% (active)
14 | COc1ccc2c(c1)N=c1c-2cc2c(O)[nH]c(=S)n2c1=O | 71.3% (inactive)
15 | O=C(NN1C(=O)/C(=C/C=C/c2ccc([N+](=O)[O-])o2)SC1=S)c1ccncc1 | -85.1% (active)
16 | Cn1cc(-c2cc(N)n3nc(-c4c[nH]c5ccccc45)cc3n2)c2cc(Br)ccc21 | -74.5% (active)
17 | Cn1cc(-c2cc(N)n3nc(-c4c[nH]c5ccccc45)cc3n2)c2ccccc21 | -59.5% (active)
18 | O=C1c2cccc3c(N4CCN(c5ccccc5)CC4)ccc(c23)C(=O)N1c1cccc(-c2nn(-c3ccccc3)cc2-c2nc3ccccc3s2)c1 | 120% (inactive)
19 | O=C(c1ccc(O)cc1)C1[C@H](c2ccccc2Br)[C@@H](c2ccccc2)NC12C(=O)Nc1ccccc12 (some centres not stated) | 38.8% (inactive)

Row | Compound | growth
20 | COc1ccc(-c2cc(C(=O)N=Nc3c(O)[nH]c4ccc(Cl)cc34)c3ccccc3n2)cc1 | 117% (inactive)
21 | CC(C)(C)OC(=O)N1CCC2(CC1)Oc1ccccc1[C@H]1CC(c3ccc(Br)cc3)=NN12 | 67.5% (inactive)
22 | Cc1cc(C(NC(=O)CCCCCNc2cccc3c2C(=O)N(C2CCC(=O)CC2=O)C3=O)c2cccc(N(C)C)c2)c(O)c2ncccc12 (configuration not stated) | -10.4% (active)
23 | O=C(c1ccc(O)cc1)C1[C@H](c2ccc(Cl)cc2)[C@@H](c2ccccc2)NC12C(=O)Nc1ccc(Br)cc12 (some centres not stated) | -32.2% (active)
24 | Cc1ccc(C(=O)C[n+]2cccc3c4ccccc4ccc32)cc1 | -8.04% (active)
25 | C#CCN(C)CCCOc1ccc(N(CC)C(=O)c2cc(C(C)C)c(O)cc2O)cc1Cl | -44.6% (active)
26 | O=C(OCCOCCO)N(c1cccc(Br)c1)c1nc(SCCN2CCOCC2)nc2c1cnn2CC(Cl)c1ccc(Br)cc1 (configuration not stated) | 30.9% (inactive)
27 | COc1ccc(-c2nc3ccc(-c4nnc(SCC(=O)Nc5ccc(/C(C)=N\O)cc5)o4)cc3[nH]2)cc1 | 104% (inactive)
28 | Clc1ccc2c(NCCNC34CC5CC(CC(C5)C3)C4)ccnc2c1 | -64.7% (active)
29 | CCOc1ccc(-c2cc(-c3cc(C(C)C)c(O)cc3C)nn2-c2ccc(S(N)(=O)=O)cc2)cc1 | 47.4% (inactive)
30 | Cc1ccc(N=Nc2c(N)nn3c(-c4cc5cc(Br)ccc5oc4=O)ccnc23)cc1 | 73.6% (inactive)
31 | COc1ccc(SC2c3cc(OC)ccc3Oc3nc(N)c(C#N)c(N)c32)cc1 (configuration not stated) | 116% (inactive)
32 | O=C1Nc2ccc(F)cc2/C1=C/C(=O)c1cc2ccccc2oc1=O | 94.7% (inactive)
33 | COc1ccc2[nH]cc(-c3cc(N)n4nc(-c5c[nH]c6ccccc56)cc4n3)c2c1 | -1.68% (active)
34 | O=C1Nc2cc(-c3ccc(NS(=O)(=O)c4ccc(F)c(Cl)c4)cc3)ccc2/C1=C/c1ccc[nH]1 | 37.2% (inactive)
35 | CCOC(=O)/C(F)=C/C1CC1C1CCN(C(=O)OC(C)(C)C)CC1 (configuration not stated) | 119% (inactive)
36 | CN1CCN(CCS(=O)(=O)Nc2cc(-c3ccc4ncnc(Nc5ccc(F)c(Cl)c5)c4c3)cnc2Cl)CC1 | -10.2% (active)
37 | N#Cc1cc(-c2ccc3ncnc(N4CCc5cc(F)c(Cl)cc54)c3c2)cnc1N | 1.74% (active)
